Data as given in ChEMBL document CHEMBL3988442, “University of Dundee, Small-Polar-MMV Screening Library” (2021).
For part of these data: Results with a measured potency or affinity are listed apart.

What was measured:
Design in all cases: scale not given: direction of the effect not stated beside the values
[1] = target: Protein translocase subunit SecA (Escherichia coli (strain K12)) (UniProt P10408); assay: Assay to Identify E. coli SecA ATPase Inhibitors; type: functional; conditions: 30 µM
Chain of Protein translocase subunit SecA (Escherichia coli (strain K12)) (P10408 whole entry): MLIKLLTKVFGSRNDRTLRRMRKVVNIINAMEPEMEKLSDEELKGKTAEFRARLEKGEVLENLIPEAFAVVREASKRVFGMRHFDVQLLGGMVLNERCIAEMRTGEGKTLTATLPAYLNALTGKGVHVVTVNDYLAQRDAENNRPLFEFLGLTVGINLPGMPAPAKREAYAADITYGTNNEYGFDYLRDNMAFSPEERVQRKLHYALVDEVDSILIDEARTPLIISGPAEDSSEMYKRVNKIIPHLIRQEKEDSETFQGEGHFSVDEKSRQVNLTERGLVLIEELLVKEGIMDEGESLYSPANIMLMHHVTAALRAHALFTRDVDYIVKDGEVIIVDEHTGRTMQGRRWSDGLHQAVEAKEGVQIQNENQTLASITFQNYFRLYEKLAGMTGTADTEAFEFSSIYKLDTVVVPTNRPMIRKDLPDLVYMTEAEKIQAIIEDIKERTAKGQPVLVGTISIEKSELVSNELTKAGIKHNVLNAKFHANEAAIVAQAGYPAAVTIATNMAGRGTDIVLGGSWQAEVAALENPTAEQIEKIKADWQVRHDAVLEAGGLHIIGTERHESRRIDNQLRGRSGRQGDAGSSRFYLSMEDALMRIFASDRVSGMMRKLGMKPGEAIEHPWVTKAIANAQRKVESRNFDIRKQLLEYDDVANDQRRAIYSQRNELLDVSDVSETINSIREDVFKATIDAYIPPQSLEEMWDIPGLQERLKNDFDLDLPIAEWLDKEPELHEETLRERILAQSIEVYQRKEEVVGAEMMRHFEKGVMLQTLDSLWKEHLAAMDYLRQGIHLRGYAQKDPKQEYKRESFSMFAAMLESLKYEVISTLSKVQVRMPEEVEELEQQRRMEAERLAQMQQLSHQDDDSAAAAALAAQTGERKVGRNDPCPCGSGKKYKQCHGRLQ

[2] = target: T1, Ubiquitin-activating enzyme e1, putative (Leishmania donovani (strain BPK282A1)) (UniProt E9BSI1); assay: Leishmania donovani Ubiquitin Activating Enzyme (LdE1); type: functional; conditions: 30 µM
T1 sequence (whole entry): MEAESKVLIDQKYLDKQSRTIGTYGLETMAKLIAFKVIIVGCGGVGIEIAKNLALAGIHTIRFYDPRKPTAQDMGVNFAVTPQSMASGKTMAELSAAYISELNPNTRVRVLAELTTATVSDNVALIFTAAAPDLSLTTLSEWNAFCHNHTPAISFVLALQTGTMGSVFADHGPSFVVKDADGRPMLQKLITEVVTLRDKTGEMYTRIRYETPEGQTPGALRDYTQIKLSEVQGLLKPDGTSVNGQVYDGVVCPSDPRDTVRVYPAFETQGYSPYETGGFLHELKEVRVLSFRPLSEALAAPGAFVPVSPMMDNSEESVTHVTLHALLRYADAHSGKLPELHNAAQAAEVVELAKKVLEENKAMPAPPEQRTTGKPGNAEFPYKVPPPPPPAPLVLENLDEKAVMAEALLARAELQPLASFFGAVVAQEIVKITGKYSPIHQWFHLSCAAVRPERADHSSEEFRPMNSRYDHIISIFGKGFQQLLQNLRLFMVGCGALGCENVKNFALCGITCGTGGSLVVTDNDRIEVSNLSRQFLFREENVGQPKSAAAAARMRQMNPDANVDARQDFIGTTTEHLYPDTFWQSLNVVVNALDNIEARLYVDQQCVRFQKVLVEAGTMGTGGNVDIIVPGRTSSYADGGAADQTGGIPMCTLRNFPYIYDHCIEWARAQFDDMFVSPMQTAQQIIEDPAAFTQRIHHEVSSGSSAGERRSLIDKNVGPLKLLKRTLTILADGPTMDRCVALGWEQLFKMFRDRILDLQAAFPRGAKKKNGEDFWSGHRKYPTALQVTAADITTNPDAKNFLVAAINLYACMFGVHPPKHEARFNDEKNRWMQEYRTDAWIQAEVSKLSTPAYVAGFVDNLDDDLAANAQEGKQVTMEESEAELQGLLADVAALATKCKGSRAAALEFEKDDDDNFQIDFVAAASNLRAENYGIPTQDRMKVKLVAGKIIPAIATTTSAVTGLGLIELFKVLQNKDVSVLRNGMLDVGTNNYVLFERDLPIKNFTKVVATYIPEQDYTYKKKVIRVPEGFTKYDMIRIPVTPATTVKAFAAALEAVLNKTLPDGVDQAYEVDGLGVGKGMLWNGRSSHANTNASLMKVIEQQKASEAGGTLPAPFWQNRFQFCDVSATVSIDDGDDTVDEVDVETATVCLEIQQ

[3] = target: AMP-activated protein kinase, AMPK (Homo sapiens) (UniProt P54646+O43741+P54619+Q9UGJ0+Q9Y478+Q13131+Q9UGI9); assay: AMP-dependent Kinase enzyme assay. An in vitro enzyme assay that detects ADP turnover that is directly proportional to AMPK activity. This uses naive AMPK that is activated during the assay with MK-8722; type: functional; conditions: 30 µM
[4] = target: Sialic acid-binding Ig-like lectin 9 (Homo sapiens) (UniProt Q9Y336); assay: Hs-Siglec9 ALPHAscreen SOP 20170721; conditions: 10 µM
Chain of Sialic acid-binding Ig-like lectin 9 (Homo sapiens) (Q9Y336 whole entry): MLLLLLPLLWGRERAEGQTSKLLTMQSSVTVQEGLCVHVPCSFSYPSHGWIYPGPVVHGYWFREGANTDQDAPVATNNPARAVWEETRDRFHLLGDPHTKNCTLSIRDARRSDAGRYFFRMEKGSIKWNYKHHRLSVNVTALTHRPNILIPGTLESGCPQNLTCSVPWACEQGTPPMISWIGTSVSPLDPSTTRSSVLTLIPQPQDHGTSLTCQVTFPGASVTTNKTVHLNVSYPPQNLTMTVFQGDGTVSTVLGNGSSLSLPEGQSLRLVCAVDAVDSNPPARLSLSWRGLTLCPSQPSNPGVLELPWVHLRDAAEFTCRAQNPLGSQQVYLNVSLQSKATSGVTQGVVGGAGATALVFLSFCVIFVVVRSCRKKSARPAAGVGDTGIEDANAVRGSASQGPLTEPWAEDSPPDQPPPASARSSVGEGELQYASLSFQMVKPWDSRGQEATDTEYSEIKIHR

Trypanosoma cruzi = assay: Trypanosoma cruzi phosphomannomutase and mannose-1-phosphate guanylyltransferase assay; type: functional; conditions: 10 µM
[5] = target: T2, Arginase-2, mitochondrial (Homo sapiens) (UniProt P78540); assay: in vitro enzyme assay to detect the production of urea directly proportional to the activity of Arginase II; type: functional; conditions: 33.3 µM; also: in the data most compounds retested in dose-response had high values
T2 sequence (whole entry): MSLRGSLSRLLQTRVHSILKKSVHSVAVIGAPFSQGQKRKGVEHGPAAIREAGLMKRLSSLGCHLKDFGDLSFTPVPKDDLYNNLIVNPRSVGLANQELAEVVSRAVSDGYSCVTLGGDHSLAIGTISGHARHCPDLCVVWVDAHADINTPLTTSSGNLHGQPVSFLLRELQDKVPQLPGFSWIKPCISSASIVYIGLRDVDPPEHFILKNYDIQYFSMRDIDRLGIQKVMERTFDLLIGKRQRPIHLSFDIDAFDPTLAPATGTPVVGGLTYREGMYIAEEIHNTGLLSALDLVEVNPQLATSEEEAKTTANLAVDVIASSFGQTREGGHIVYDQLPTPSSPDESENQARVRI

[6] = target: T3, Proteasome subunit beta (Trypanosoma cruzi) (UniProt O96673); assay: Trypanosoma cruzi proteasome chymotrypsin-like activity (TcProtChymo) assay.; also: in the data most compounds retested in dose-response had high values; type: functional; conditions: 9.37 µM
T3 sequence (whole entry): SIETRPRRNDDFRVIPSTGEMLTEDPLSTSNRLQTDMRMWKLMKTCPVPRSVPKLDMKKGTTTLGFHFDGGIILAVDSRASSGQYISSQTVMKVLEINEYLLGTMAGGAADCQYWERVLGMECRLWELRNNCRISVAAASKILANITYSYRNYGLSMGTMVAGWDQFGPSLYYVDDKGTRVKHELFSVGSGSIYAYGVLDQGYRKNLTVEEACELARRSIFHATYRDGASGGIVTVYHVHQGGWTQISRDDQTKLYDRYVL

Homo sapiens = organism: Homo sapiens; assay: To identify inhibition of the IFN signalling (Jak-Stat) pathway via expression of an eGFP reporter gene under the control of an IFN-stimulated response element (ISRE) containing MxA promoter.; type: functional; conditions: 30 µM
[7] = target: T4, Tyrosyl-tRNA synthetase, putative (Trypanosoma cruzi (strain CL Brener)) (UniProt Q4DSP6); assay: Trypanosoma cruzi tyrosyl tRNA synthetase (TcYRS) _High Tyrosine SOP; type: functional; conditions: 30 µM; also: in the data most compounds retested in dose-response had high values
T4 sequence (whole entry): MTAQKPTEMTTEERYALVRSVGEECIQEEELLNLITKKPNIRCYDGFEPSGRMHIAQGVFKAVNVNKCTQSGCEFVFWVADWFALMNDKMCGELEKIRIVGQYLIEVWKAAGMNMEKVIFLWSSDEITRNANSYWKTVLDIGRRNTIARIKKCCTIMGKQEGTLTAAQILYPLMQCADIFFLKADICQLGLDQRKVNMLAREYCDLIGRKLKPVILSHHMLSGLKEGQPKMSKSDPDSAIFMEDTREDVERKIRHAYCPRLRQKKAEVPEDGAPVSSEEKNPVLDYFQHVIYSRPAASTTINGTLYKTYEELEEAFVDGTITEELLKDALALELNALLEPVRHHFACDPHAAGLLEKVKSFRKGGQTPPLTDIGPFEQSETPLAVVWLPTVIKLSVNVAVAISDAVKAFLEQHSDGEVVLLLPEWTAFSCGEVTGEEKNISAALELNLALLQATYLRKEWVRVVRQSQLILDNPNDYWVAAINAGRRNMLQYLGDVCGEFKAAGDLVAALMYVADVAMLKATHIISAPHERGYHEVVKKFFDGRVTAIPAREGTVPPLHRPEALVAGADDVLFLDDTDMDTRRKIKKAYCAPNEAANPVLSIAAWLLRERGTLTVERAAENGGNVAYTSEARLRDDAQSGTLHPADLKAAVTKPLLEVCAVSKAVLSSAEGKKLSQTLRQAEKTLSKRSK

[8] = target: T4, Tyrosyl-tRNA synthetase, putative (Trypanosoma cruzi (strain CL Brener)); assay: Trypanosoma cruzi tyrosyl tRNA synthetase (TcYRS) SOP; type: functional; conditions: 30 µM
[9] = target: Chromo domain-containing protein 1 (Saccharomyces cerevisiae (strain ATCC 204508 / S288c) (Baker's yeast)) (UniProt P32657); assay: ScCHD-1 Enzyme Inhibition Assay; type: functional; conditions: 30 µM; also: in the data most compounds retested in dose-response had high values
Chain of Chromo domain-containing protein 1 (Saccharomyces cerevisiae (strain ATCC 204508 / S288c) (Baker's yeast)) (P32657 whole entry, the tested form may be a part): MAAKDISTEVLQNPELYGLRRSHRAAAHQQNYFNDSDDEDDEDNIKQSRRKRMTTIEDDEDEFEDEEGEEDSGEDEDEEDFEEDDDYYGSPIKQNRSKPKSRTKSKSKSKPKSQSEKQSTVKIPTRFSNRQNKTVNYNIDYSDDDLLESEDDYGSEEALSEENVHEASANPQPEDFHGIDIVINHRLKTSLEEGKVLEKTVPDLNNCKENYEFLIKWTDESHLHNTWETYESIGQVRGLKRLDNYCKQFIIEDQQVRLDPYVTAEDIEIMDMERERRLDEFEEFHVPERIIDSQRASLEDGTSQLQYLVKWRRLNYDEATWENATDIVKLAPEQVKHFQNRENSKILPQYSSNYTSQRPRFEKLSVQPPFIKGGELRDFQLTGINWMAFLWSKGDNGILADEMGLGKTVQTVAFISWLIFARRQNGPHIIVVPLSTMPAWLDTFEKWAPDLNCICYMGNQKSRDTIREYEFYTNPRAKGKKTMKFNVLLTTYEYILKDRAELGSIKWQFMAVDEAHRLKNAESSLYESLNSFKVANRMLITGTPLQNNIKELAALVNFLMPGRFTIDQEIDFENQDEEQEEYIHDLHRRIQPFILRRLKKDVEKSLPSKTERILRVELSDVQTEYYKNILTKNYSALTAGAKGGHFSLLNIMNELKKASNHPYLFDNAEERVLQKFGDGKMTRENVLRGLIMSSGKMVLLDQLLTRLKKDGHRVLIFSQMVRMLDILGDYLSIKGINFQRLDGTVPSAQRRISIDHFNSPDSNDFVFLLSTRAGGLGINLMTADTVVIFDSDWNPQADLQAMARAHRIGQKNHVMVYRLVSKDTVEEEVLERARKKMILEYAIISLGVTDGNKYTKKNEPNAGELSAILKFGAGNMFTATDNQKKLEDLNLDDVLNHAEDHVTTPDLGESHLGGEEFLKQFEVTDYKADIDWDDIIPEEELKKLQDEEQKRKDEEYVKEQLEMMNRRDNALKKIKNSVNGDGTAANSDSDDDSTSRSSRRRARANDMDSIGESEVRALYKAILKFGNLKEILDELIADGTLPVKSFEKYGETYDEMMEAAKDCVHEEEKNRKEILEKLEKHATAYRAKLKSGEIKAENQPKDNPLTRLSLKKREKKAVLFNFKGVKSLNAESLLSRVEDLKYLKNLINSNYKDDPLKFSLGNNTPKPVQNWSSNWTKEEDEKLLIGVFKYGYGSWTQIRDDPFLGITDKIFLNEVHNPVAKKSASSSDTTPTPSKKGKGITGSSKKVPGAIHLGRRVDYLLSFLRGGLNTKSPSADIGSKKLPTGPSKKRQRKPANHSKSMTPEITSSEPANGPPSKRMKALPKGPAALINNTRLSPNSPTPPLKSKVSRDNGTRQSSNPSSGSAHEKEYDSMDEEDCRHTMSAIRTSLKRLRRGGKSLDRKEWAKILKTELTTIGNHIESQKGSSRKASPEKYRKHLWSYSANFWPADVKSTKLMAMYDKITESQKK

Row | SMILES | Percent Effect [1] [%] | Percent Effect [2] [%] | Percent Effect [3] [%] | Percent Effect [4] [%] | Percent Effect (Trypanosoma cruzi) [%] | Percent Effect [5] [%] | Percent Effect [6] [%] | Percent Effect (Homo sapiens) [%] | Percent Effect [7] [%] | Percent Effect [8] [%] | Percent Effect [9] [%]
1 | CN(CC(=O)NCc1ccccn1)CC1CCCN1c1cccnn1 (stereo unspecified) | -1.59 | -5.41 | -4.72 | -0.887 | -2.15 | -3.75 | 27.8 | 3.47 | 8.91 | 1.22 | -0.357
2 | c1cnc(N2CCC3(COCc4cnc(-c5cccnc5)nc43)C2)nc1 (stereo unspecified) | -3.71 | -2.7 | 12.2 | -3.8 | -1.86 | -5.41 | 1.11 | 3.84 | -1.08 | -10.3 | -4.41
3 | Cc1nc(C(=O)N2CCCC2c2c(C)nn(C)c2C)ccc1C#N (stereo unspecified) | -5.64 | -1.27 | 7.49 | 4.58 | -2.36 | 1.07 | 16.1 | 4.46 | 0 | 2.53 | 10.7
4 | CN1CCN(c2nc(O)c3c(-c4ccccn4)ccnc3n2)CC1 | -4.77 | 0 | 6.93 | 2.2 | -2.24 | -7.1 | 18.1 | -16.4 | 6.38 | 10.4 | -7.72
5 | Cc1ccc(-n2nnc(C(=O)Nc3cc(C)nn3C)c2C2CC2)cc1 | -8.29 | 5.41 | 1.63 | -1.73 | -3.99 | 1.66 | 8.98 | 33.1 | 3.96 | 1.22 | 1
6 | O=C(Cn1ccc2ccc(Br)cc21)NC[C@@H]1CCCN2CCCC[C@H]12 | -9.26 | -4 | 0.939 | -2.99 | -5.5 | -12.8 | 2.03 | 7.57 | 0 | -56.4 | -8.03
7 | CC(NC(=O)NCCN1CCCCCC1=O)c1nncn1C (stereo unspecified) | -5.58 | 13.5 | -10.1 | 13.4 | 4.92 | -3.51 | -2.69 | 11.3 | 7.92 | 15.8 | -6.06
8 | Cc1ccoc1C(=O)NCC(Cc1ccc(F)cc1)C(N)=O (stereo unspecified) | -1.94 | 18.2 | 4.14 | 0.338 | 3.62 | 4.42 | 15.3 | -1.29 | 7.62 | 23.5 | -14.3
9 | Cn1cc2c(n1)C(COCC1CC1)CN(Cc1ccccn1)C2 (stereo unspecified) | -6.24 | -2.7 | 0.433 | -2.97 | 4.2 | -0.319 | 9.22 | 9.46 | 6.49 | 10.3 | 4.91
10 | CC(=O)NCC(=O)N1C[C@H](OCc2cccnc2)[C@H]2COC[C@H]21 | -4.16 | 2.7 | 1.91 | 2.9 | -4.49 | 2.5 | 12.3 | 5.47 | 4.95 | 6.1 | -2.54
11 | Cc1nc(COCc2cnc3n2CCN(CC2CCC2)C3C)cs1 (stereo unspecified) | -1.98 | -2.67 | -6.08 | 4.28 | 8.11 | -56.8 | 12.7 | -20.7 | -1.04 | 7.5 | -4.06
12 | CC(C(=O)N1CCN(c2cnccn2)CC1)n1cncn1 (stereo unspecified) | -0.0716 | 1.27 | 4.88 | 1.64 | -4 | 7.53 | 8.23 | 11.1 | 3.12 | 10.1 | -8.39
13 | CN(C)CCn1c(=O)oc2ccc(NC(=O)CC(C)(C)C)cc21 | -5.92 | 16 | -6.21 | 19.3 | 4.38 | 14.1 | 7.67 | 5.54 | 10.4 | 23.5 | 1.52
14 | COC(=O)c1ccc(N2CCN(C(=O)c3ccncc3)C(C)C2)cc1 (stereo unspecified) | -4.64 | 20.2 | -9.5 | 4.75 | 4.63 | -2.66 | 10.1 | 20.8 | 8.37 | 24.1 | -9.65
15 | CC1(C)CC(N2Cc3nc(N)ncc3C2=O)CC(C)(C)N1 | 0.646 | 10.4 | -3.77 | 8.41 | 4.23 | -35.9 | 10.7 | 11 | 6.45 | 21 | -5.13
16 | C=Cn1ncc(CN2C[C@@H]3CCCN3C[C@@H]2Cc2ccccc2)c1C | -3.58 | 4.05 | 3.48 | 4.39 | 2.37 | 0.696 | 11.2 | 26.4 | 6.45 | 14.3 | -13
17 | O=C(c1ccc[nH]1)N1CCN(CC2CCOc3ccccc3C2)CC1 (stereo unspecified) | -7.81 | 1.39 | -3.67 | 14.8 | 1.07 | -1.77 | 4.04 | -2.27 | 3.16 | -7.69 | -1
18 | CCN1CCN(C(=O)c2ccn(C)c(=O)c2)CC1 | -1.02 | 6.33 | 3.55 | -4.57 | -4.62 | -1.07 | 11.8 | 21.1 | 4.17 | -5.06 | -16.7
19 | CCCNC(=O)C(C)NC(=O)CCc1ccccc1Br (stereo unspecified) | 0.82 | 4.17 | 3.58 | -5.62 | -9.43 | 4.42 | 16.5 | 8.51 | 0 | 5.13 | -1.03
20 | COc1c(CNCCNC(=O)c2ccco2)c(C)nn1C | -4.26 | 2.7 | -4.46 | 0.652 | -1.39 | -0.185 | 4.31 | 11.3 | 3.96 | 11 | 0.206
21 | O=C(O)C1(Cc2cccc(-c3ccc(F)c(F)c3)c2)CCOCC1 | -3.39 | 1.35 | 13.4 | 4.42 | -1.78 | 1.16 | 5.93 | 28.6 | -15.1 | -11.7 | -15
